Laboratory results: PubChem BioAssay AID1240 (Sanford-Burnham Center for Chemical Genomics, 2008)
In all, about 50,000 compounds went through this assay and about 800 (1.6%) showed an effect of 50% or more. The sample as a whole holds a higher share of strong results than the screen did.

What follows are compounds tested against Bcl-2-like protein 10 (Homo sapiens) (UniProt Q9HD36) (assay: Phenotype converters, Bcl-B/TR3 peptide binding displacement, primary biochemical FP (AID 1240;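 also: 0% = Bcl-B with tracer peptide and DMSO and 100% = tracer peptide lacking Bcl-B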)). Conditions: GST-Bcl-B / FITC-TR3 peptide fluorescence polarization; stronger effect = higher value; compound at 3.75 mg/L.
Bcl-2-like protein 10 (Homo sapiens), sequence (Q9HD36 whole entry, looked up): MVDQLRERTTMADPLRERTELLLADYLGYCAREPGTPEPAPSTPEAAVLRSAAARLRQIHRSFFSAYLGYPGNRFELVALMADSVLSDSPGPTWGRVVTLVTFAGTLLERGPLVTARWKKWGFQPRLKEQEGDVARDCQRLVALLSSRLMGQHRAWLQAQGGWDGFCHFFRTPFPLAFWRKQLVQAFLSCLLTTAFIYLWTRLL

SMILES | displacement [%]
Cc1cc2c(nc3s/c(=C/c4ccccc4)c(=O)n32)c(Br)c1C | -4.6
CCOc1cc(/C=c2/sc3nc4ccccc4n3c2=O)cc(I)c1OCC | 77.3
O=c1/c(=C/c2ccc([N+](=O)[O-])cc2)sc2nc3ccccc3n12 | 86.7
O=[N+]([O-])c1cccc(Cl)c1N1CCN(CCO)CC1 | 89.3
Cc1n[nH]c(C)c1Sc1ccccc1N=Cc1cc(Cl)cc([N+](=O)[O-])c1O | 117
CN1C(=O)/C(=C\c2cn(Cc3ccccc3)c3ccccc23)SC1=S | 8.3
COc1ccc(C(C)N(C)CCC(c2ccccc2)c2ccccc2)cc1OC (stereo not given) | 5.7
CCOC(=O)c1c(NC(C)=O)sc2cc(C(C)(C)C)ccc12 | -4.1
O=C(NC(=S)Nc1ccc2oc(-c3ccccc3)nc2c1)c1ccccc1 | -10.6
O=C(O)CCCN1C(=O)C(=O)/C(=C(\O)c2ccc(Cl)cc2)C1c1ccc(F)cc1 (stereo not given) | -0.6
O=C(Nc1ccccc1C(=O)Nc1ccccn1)c1ccc([N+](=O)[O-])cc1 | 45.1
O=c1/c(=C\c2ccc(OCc3cccc4ccccc34)cc2)sc2nc3ccccc3n12 | 11.6
COc1cc(/C=C2/C(=O)NC(=O)N(c3cccc(C)c3)C2=O)ccc1OCCOc1ccccc1 | 19
COC(=O)CCN1C(=O)/C(=C\c2ccc(C)cc2)SC1=S | 0.6
O=c1[nH]c(=O)n(-c2ccccc2Cl)c(O)c1C=NCCCn1ccnc1 | 11.5
Cn1c(=O)c(C2=NS(=O)(=O)c3ccccc3N2)c(O)c2ccccc21 | 2.1
COc1cc(/C=C2\SC(N)=NC2=O)cc(OC)c1 | -9.9
C=CCN1C(=O)/C(=C\c2ccc(-c3cc(Cl)cc(Cl)c3)o2)SC1=S | 1.7
CCSc1nnc2n(-c3ccc(OC)cc3)c(=O)c3c4c(sc3n12)CCCC4 | 119
CCOc1cc(/C=C2/C=C(c3ccc(OC)cc3)OC2=O)cc(I)c1OC | -6
CCOC(=O)C1=C(C)N=c2s/c(=C\c3ccccc3)c(=O)n2C1c1ccc(Cl)cc1 (stereo not given) | 3.8
Clc1ccc2nc(N/N=C/c3ccc4ncccc4c3)nc(-c3ccccc3)c2c1 | -2.6

SMILES | displacement [%]
O=C(O)c1ccccc1C(=O)c1ccc(Cl)c(N2C(=O)CCC2=O)c1 | -1.3
COc1ccc(C(=O)Nc2ccc(O)c(-c3nc4cc(Cl)ccc4o3)c2)cc1 | 40.1
COc1ccc(Br)cc1/C=C/C(=O)N1CCN(c2ccc([N+](=O)[O-])cc2)CC1 | 12.3
COc1ccc(-n2c(O)c(C=Nc3ccc(Cl)cc3)c(=O)[nH]c2=O)cc1 | 14.3
CC(=O)NC1=NC(=O)/C(=C\c2cccc(F)c2)S1 | -29.1
O=C1S/C(=C\c2ccc(-c3ccccc3[N+](=O)[O-])o2)C(=O)N1c1ccccc1 | 47.7
O=C(Nc1ccc(F)cc1)c1ccco1 | 12.9
COc1cc(/C=C2\SC(=S)N(CC(C)C)C2=O)ccc1O | 91.5
O=C(N=Nc1c(O)[nH]c2ccc([N+](=O)[O-])cc12)c1ccc2c(c1)OCO2 | 75.1
CCOc1ccc(C(=O)Nc2cccc(C(F)(F)F)c2)cc1Cl | -12
Cc1cccc(C(=O)Nc2ccc3oc(-c4ccc(N(C)C)cc4)nc3c2)c1 | 35.7
COc1ccc(C2SCC(=O)N2CCc2ccc(OC)c(OC)c2)c(OC)c1 (stereo not given) | -6.4
CCOC(=O)C1=C(C)N=c2s/c(=C\c3cn(C)c4ccccc34)c(=O)n2C1c1cccs1 (stereo not given) | 11.5
O=C1NC(=Nc2ccc(F)cc2)S/C1=C\c1ccco1 | 32.8
O=C1NC(=O)/C(=C\c2ccc(O)cc2)S1 | 1.8
Cc1ccc([N+](=O)[O-])cc1S(=O)(=O)N1CCOCC1 | 5.1
COc1ccc(/C=c2\sc3nnc(-c4ccccc4)n3c2=O)c(OC)c1 | 28
COc1ccc(C2=NN(C(C)=O)C(c3ccccc3OC)C2)cc1 (stereo not given) | 2.3
O=C1C2C3C=CC(O3)C2C(=O)N1c1ccccc1I (stereo not given) | 17.8
CCN(CC)C(=O)c1cnn(-c2ccccc2)c1NC(=O)c1ccccc1Cl | 9.1
N=C(SC1CC(=O)N(c2cccc3ccccc23)C1=O)N1N=C(c2cccs2)CC1c1ccc(Br)cc1 (stereo not given) | 85.7
COc1ccccc1C(=O)N1CCN(c2nc3ccc([N+](=O)[O-])cc3s2)CC1 | -14

SMILES | displacement [%]
Cc1cc(N(C)/N=C/c2ccccc2Cl)nc(-c2ccccc2O)n1 | 5.1
COC(=O)CSc1nc(NC(C)=O)nc(C)c1Br | 4.5
COc1ccc(N2C(=O)NC(=O)/C(=C/c3ccc(OCc4ccccc4F)cc3)C2=O)cc1 | 63.1
CCOC(=O)c1c(NC(=O)COc2c(C)cc(C)cc2C)sc(C(=O)Nc2ccccc2)c1C | 13.1
COc1ccc(-c2cc(C(=O)Nc3nc4ccc(S(C)(=O)=O)cc4s3)c3ccccc3n2)cc1OC | 5
Cc1occc1C(=O)N/N=C/c1ccc(O)cc1O | 78.5
COc1ccc(N2C(=O)NC(=O)/C(=C/c3cccn3-c3cccc([N+](=O)[O-])c3)C2=O)cc1 | -4
O=c1/c(=C/c2ccc3c(c2)OCO3)sc2nc3ccccc3n12 | 69.3
O=C(Nc1ccc(-c2nc3ccccc3s2)c(O)c1)c1ccc2c(c1)OCCO2 | -3.8
COC(=O)c1cccc(N2C(=O)C=CC2=O)c1 | 1
O=C(Nc1ccc2c(c1O)C(=O)c1ccccc1C2=O)c1ccccc1 | 12.7
Cc1ccccc1OCCOc1ccc(/C=C2/SC(=S)N(C)C2=O)cc1 | 0.3
N#C/C(=C\c1ccc(-c2ccc(Cl)c(Cl)c2)o1)C(N)=O | 7.8
Oc1ccccc1/C=N/Nc1nc2ccccc2s1 | 0.6
CCOC(=O)C12CC3CC(CC(C3)C1)C2 | -12.2
O=C(O)CSCCCN1C(=O)c2cccc3cccc(c23)C1=O | 8
CCOC(=O)c1c(-c2ccccc2)oc2ccc(OC(=O)c3ccco3)cc12 | 99.8
O=C1/C(=C/c2ccc3c(c2)OCO3)SC(=S)N1Cc1ccco1 | 94.5
CC(=O)c1cccc(NC(=O)c2ccc(-c3ccc(Cl)cc3Cl)o2)c1 | -4.6
CC1=Nc2ccccc2/C1=C\c1sc(=S)n(-c2ccccc2)c1O | 104
Cc1ccccc1-n1c(O)c(C=NCCCn2ccnc2)c(=O)[nH]c1=O | -3.4
